Bioassay records deposited in PubChem by NMMLSC.
B2AR ag: activates human beta-2 adrenergic receptor causing internalization; Am2.2-beta2AR cells, FAP receptor internalization, flow cytometry; response, % (test concentration not listed); 340,000 compounds, 0.43% hits; AID 504454;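 active = response above a set limit, near 3 SD of response in nonfluorescent compounds, cut at about 42% in these data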
Target sequence (P07550 whole entry, looked up): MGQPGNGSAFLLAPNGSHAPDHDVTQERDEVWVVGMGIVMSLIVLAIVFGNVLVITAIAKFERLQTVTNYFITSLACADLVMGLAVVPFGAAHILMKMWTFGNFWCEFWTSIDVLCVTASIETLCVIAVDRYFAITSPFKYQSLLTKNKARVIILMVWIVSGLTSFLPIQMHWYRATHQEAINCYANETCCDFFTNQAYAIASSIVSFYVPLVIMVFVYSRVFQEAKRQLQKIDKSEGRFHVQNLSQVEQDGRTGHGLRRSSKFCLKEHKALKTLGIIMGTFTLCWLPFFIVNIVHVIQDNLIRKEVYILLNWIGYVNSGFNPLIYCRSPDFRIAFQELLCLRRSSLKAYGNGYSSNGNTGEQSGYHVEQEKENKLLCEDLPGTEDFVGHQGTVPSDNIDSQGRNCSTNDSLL
GRK2 inh: human GRK2 inhibition via aptamer displacement; bead flow cytometry, FAM-aptamer displacement from GRK2; inhibition of aptamer binding, % at 10 µM; 330,000 compounds, 0.59% hits;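 active = inhibition of aptamer binding above 40%, roughly 3 SD of noise, on plates passing a quality check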;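 also: median bead fluorescence of bound FAM aptamer so fluorescent compounds give negative values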
MEKK2wt PB1 HTS: raises or lowers MEK5 binding to wildtype human MEKK2 PB1 domain; bead flow cytometry, Alexa488-MEK5 binding to MEKK2 WT; actives lie on both sides; 290,000 compounds, 1.1% hits; binding response (% of control), % at 10 µM; in the data active = binding response below about 67% or above about 130%
MEKK2mut PB1 HTS: signal of MEK5 binding to mutant human MEKK2 PB1 domain | bead flow cytometry, Alexa488-MEK5 binding to MEKK2 mutant | percent response, % at 10 µM | 290,000 compounds, 0.35% hits | AID 1530; in the data active = percent response above about 24%, passing the limit was not always enough
MEKK3 PB1 HTS: raises or lowers MEK5 binding to the human MEKK3 PB1 domain; Q99759; bead-based flow cytometry, Alexa488-MEK5 binding to MEKK3; actives lie on both sides; 0 = blocked by unlabeled MEK5, 100 = vehicle; binding response (% of control), % at 10 µM; 290,000 compounds, 1.4% hits; AID 1529;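 active = binding response more than 3 SD above or below the average of its plate-row segment, actives on both sides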;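 also: Alexa488 bead fluorescence after subtracting the streptavidin-only scavenger bead signal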
MEKK2wt confirm: raises or lowers MEK5 binding to wildtype human MEKK2, retest. shares compounds with MEKK3 PB1 HTS. bead flow cytometry, Alexa488-MEK5 binding to MEKK2 WT; actives lie on both sides. binding response (% of control), % at 10 µM. 5,900 compounds, 2.4% hits; in the data active = binding response below about 16% or above about 210%; inactive = in between
MEKK2mut confirm: signal of MEK5 binding to mutant human MEKK2, retest | AID 1893 | bead flow cytometry, Alexa488-MEK5 binding to MEKK2 mutant | 5,900 compounds, 2% hits | percent response, % at 10 µM | shares compounds with MEKK3 PB1 HTS; in the data active = percent response mostly above about 71%, no sharp cut-off; inactive = mostly below about 38%;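 also: higher means compound restores mutant binding toward wildtype level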
MEKK3 confirm: MEKK3-MEK5 PB1 inhibition, single concentration confirmation. shares compounds with MEKK3 PB1 HTS. bead flow cytometry, Alexa488-MEK5 binding to MEKK3; hits give low values. binding response (% of control), % at 10 µM. 5,900 compounds, 1.8% hits;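 active = binding response below 72% of control, or above a set upper limit, though filed actives all read lower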;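 also: 100% = DMSO only wells and 0% = binding blocked by excess unlabeled MEK5; lower values mean stronger disruption of MEK5 binding to MEKK3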
The depositor's hits bear a star; . = no result given; [ ] = dose if it differs, or a comment. Shown are actives, neighbours in structure and some others; about 2.9% of the full set was active somewhere.

SMILES	B2AR ag	GRK2 inh	MEKK2wt PB1 HTS	MEKK2mut PB1 HTS	MEKK3 PB1 HTS	MEKK2wt confirm	MEKK2mut confirm	MEKK3 confirm
C/C(=N\NC(=O)c1ccc(Cl)cc1)c1ccc2[nH]ccc2c1	-2	0	98	0	99	.	.	.
COc1ccc(C)cc1NC(=O)CNC(c1ccccc1)c1ccc(C)cc1 (configuration not stated)	1	1	100	-1	101	.	.	.
COc1ccc(-c2cc(-c3ccc(OC)cc3)[nH]n2)cc1	8	3	99	1	103	.	.	.
CCOc1ccc(CN2CCN(Cc3cnn(CC)c3C)CC2CCO)cc1 (configuration not stated)	-4	0	53	-13	48*[inhibitor]	98	-3	99
COc1cc(O)c2c(c1)OC(C)(C)CC2=O	0	4	116	7	122*	100	0	103
COc1ccc(-c2c(-c3ccc(C#N)cc3)oc(=O)c3cc(OC)c(OC)cc23)cc1	-4	3	.	.	.	.	.	.
Cc1[nH]c2c(ccc3cccnc32)c1C	1	0	89	-3	91	.	.	.
Cc1ccc(-c2nnc(SCC(=O)N/N=C/c3ccccc3C(=O)O)n2-c2ccccc2)cc1	.	0	107	-1	96	.	.	.
CCC(=O)C1CCCN(C(=O)CCc2nnc(-c3ccc(C(C)=O)s3)o2)C1 (configuration not stated)	-3	3	100	2	103	.	.	.
COc1ccc(C2C(C(=O)c3ccco3)=C(O)C(=O)N2CC2CCCO2)cc1OC (configuration not stated)	0	0	103	2	101	.	.	.
O=C(CN(Cc1ccco1)C(=O)c1cccc(Cl)c1)Nc1c(Cl)cc(Cl)cc1Cl	-7	0	117	4	122*	102	3	104
COc1ccc(C(=O)Nc2nc3nccc(-c4ccccc4)n3n2)cc1	-24	0	108	1	180*	102	4	103
Cc1c(Cl)c([N+](=O)[O-])nn1CCCC(=O)N(Cc1ccccc1)Cc1ccccc1	4	0	108	0	141*	88	-8	89
CC(C)c1ccc(NC(=O)c2csnn2)cc1	2	0	108	11	107	.	.	.
CC(C(=O)Nc1ccc2c(c1)OCCO2)N(C)CC(=O)Nc1ccccc1Br (configuration not stated)	-2	.	.	.	.	.	.	.
COC(=O)c1c(NC(=O)COC(=O)[C@@H](NS(=O)(=O)c2cccc(Cl)c2)C(C)C)sc2c1CCC2	-1	0	98	0	103	.	.	.
CC(=O)Nc1ccc(NC(=O)COC(=O)[C@@H]2CCCN2C(=O)c2cccs2)cc1	12	0	.	.	.	.	.	.
Cc1ccc(C2CC(c3cccs3)=NN2S(=O)(=O)c2ccc(C)cc2)cc1 (configuration not stated)	-1	3	61*[inhibitor]	9	102	94	-1	101
NS(=O)(=O)c1ccc(N2CCOCC2)c(C(=O)NCCCSc2ccccc2)c1	-1	0	.	.	.	.	.	.
CCn1c(-c2cc(-c3ccccc3OC)nc3ccccc23)n[nH]c1=S	-7	0	110	1	134*	102	9	106
OCc1cn(-c2ccccc2)nc1-c1ccc(-c2nn(-c3ccccc3)cc2CO)cc1	13	1	94	-8	92	.	.	.
CCOc1ccc(S(=O)(=O)N(C)c2ccc(OCC(=O)N3c4ccc(C)cc4C4CN(C)CCC43)cc2)cc1 (configuration not stated)	0	0	140*	37	108	127	15	101
CC1(C)CC(=O)C(C=NCCN2CCN(C(=S)Nc3ccccc3)CC2)=C(O)C1	-3	0	3.0*[inhibitor]	-14	3.0*[inhibitor]	102	5	103
